In PubChem BioAssay (NCATS):
Records with an inconclusive call do not appear. Calls of active or inactive are those of the source. Calls come from the whole dose curve; as a rule, active = well fitted cell-killing curve with a large enough effect; inconclusive = small, poorly fitted or top-dose-only effect, or effect the other way; inactive = flat fitted curve, though single readings scatter.

Test system: PA-1
Test: Primary qHTS to identify gynecologic anti-cancer compounds using libraries of approved drugs and bioactive compounds (AID 1345084); note: nearly all actives have a fitted effect of over 55% in size
Settings: Gynecologic cancer cell panel viability, ATPlite luminescence, 48 h; series mostly up to 57.5 µM; activity change, negative = cytotoxicity: at the top concentration
In short: (§1)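 Measured: luminescence after ATPlite addition (15 min, RT). Exposure: 48 h, 37 C, 5% CO2.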
% is set by controls: 0 for no effect and ±100 for the full control effect; potency is the fitted concentration of half-maximal effect.

Compound	activity change, negative = cytotoxicity	Potency
CC(=O)OC[C@H]1O[C@H](O[C@]2(CO)O[C@H](CO)[C@@H](OC(=O)/C=C/c3ccccc3)[C@@H]2O)[C@H](O)[C@@H](O)[C@@H]1O	-4.73% [at 25.3 µM] (inactive)	–
C=C(C)C1CC[C@]2(C(=O)O)CC[C@]3(C(=O)O)[C@H](CCC4[C@@]5(C)CC[C@H](O)C(C)(C)C5CC[C@]43C)C12 (stereo partly specified)	20.6% [at 25.3 µM] (inactive)	–
COc1cc(/C=C/C(=O)O[C@H]2[C@H](O)[C@@H](CO)O[C@@]2(CO)O[C@H]2O[C@H](CO)[C@@H](O)[C@H](O)[C@H]2O)ccc1O	3.87% [at 25.3 µM] (inactive)	–
CC1(C(=O)O)CCCC2(C)C3CCC4CC3(CCC12)CC4=O (stereo unspecified)	8.49% (inactive)	–
C/C=C/C(O)C1OC(=O)CC1Nc1ccc(C(=O)O)cc1 (stereo unspecified)	2.72% (inactive)	–
C=C(CO[C@@H]1O[C@H](CO[C@@H]2OC[C@](O)(CO)[C@H]2O)[C@@H](O)[C@H](O)[C@H]1O)C1Cc2cc(C(C)=O)ccc2O1 (stereo partly specified)	2.03% [at 25.3 µM] (inactive)	–
COc1ccc([C@@]2(O)c3c(ccc4c3OC(C)(CCC=C(C)C)C=C4)NC(=O)[C@@H]2OC)cc1 (stereo partly specified)	1.67% [at 25.3 µM] (inactive)	–
C=C1C[C@]23C[C@H]1[C@@H](O)C[C@H]2[C@@]12C=C[C@H](O)[C@@](C)(C(=O)O1)[C@H]2[C@@H]3C(=O)O	5.51% [at 38.5 µM] (inactive)	–
C=C1C(=O)O[C@@H]2C[C@H](C)[C@@]3(O)C=C(C(C)=O)[C@]4(CC3C[C@H]12)C(=O)O[C@H]1C[C@@H](C)C(CCC(C)=O)=CC[C@H]14 (stereo partly specified)	1.74% [at 25.3 µM] (inactive)	–
CCC(C)C(=O)OC1CC(C)C=C2C=CC(C)C(CCC(O)CC(O)CC(=O)O)C21 (stereo unspecified)	-12.4% [at 25.3 µM] (inactive)	–
OC[C@H]1O[C@@H](OCCc2ccccc2)[C@H](O[C@@H]2OC[C@](O)(CO)[C@H]2O)[C@@H](O)[C@@H]1O	5.94% [at 25.3 µM] (inactive)	–
CC1=C(C(=O)O)/C(=C\CO[C@@H]2O[C@H](CO)[C@@H](O)[C@H](O)[C@H]2O)C(OC(=O)/C=C\c2ccc(O)cc2)C1 (stereo partly specified)	12.9% [at 25.3 µM] (inactive)	–
CC1(C)CCCC2(C)C1C(O)C=C(CO)C2(O)CO (stereo unspecified)	-2.76% (inactive)	–
C/C=C(\C)C(=O)OCC1OC(OC2OC(COC(=O)/C(C)=C/C)C(OC3OC(CO)C(OC(=O)/C(C)=C/C)C(OC(=O)/C(C)=C/C)C3O)C(O)C2O)C(O)C(O)C1OC1OC(CO)C(OC(=O)/C(C)=C/C)C(OC(=O)/C(C)=C/C)C1O (stereo unspecified)	0.651% [at 11.6 µM] (inactive)	–
COc1c2c(c(C)c3c1C(=O)OC3)O[C@@]1(C)CCC3(C(C)(C)O)OC(=O)CC[C@]3(C)[C@H]1C2 (stereo partly specified)	-0.498% [at 25.3 µM] (inactive)	–
COc1ccc(C[C@H](N)C(=O)N[C@@H]2[C@H](O)[C@H](n3cnc4c(N(C)C)ncnc43)O[C@@H]2CO)cc1	–	1000 nM (active)
OC1CCC(Nc2ncc3nc(Nc4c(F)cc(F)cc4F)n([C@H]4CCOC4)c3n2)CC1 (stereo partly specified)	3.31% (inactive)	–
Cn1cc(-c2ccc3nnc(Sc4ccc5nn(C)cc5c4)n3n2)cn1	4.96% (inactive)	–
COc1cc(N)c(Cl)cc1C(=O)NC[C@@H]1CCN2CCC[C@@H]12	-1.69% (inactive)	–
CC1(C)CCCC2(C)C1CC=C1C(=O)OC(O)C12O (stereo unspecified)	-15% (inactive)	–
CCOc1ccc(S(=O)(=O)n2c(C)nc3ccccc32)cc1	-0.346% [at 25.3 µM] (inactive)	–
CC(C)[C@H]1CC[C@@]2(O)COC(=O)[C@H]2[C@@H]1/C=C(\CO)C(=O)O	15.5% (inactive)	–
CC(O)CO[C@@H]1O[C@H](CO)[C@@H](O)[C@H](O)[C@H]1O (stereo partly specified)	-5.86% (inactive)	–
CC1(C=O)CC[C@]2(C(=O)O[C@@H]3O[C@H](CO)[C@@H](O)[C@H](O)[C@H]3O)CC[C@]3(C)C(=CCC4[C@@]5(C)C[C@H](O)[C@H](O[C@@H]6OC[C@@H](O)[C@H](O)[C@H]6O)[C@@](C)(CO)C5CC[C@]43C)C2C1 (stereo partly specified)	-2% [at 11.6 µM] (inactive)	–
COC1C(CO)OC(n2cnc3c(=O)[nH]cnc32)C1O (stereo unspecified)	-5.85% (inactive)	–
Cc1csc(NC(=O)c2ccc(COc3cccc(Cl)c3)o2)n1	-15.4% (inactive)	–
CC[C@@](C)(Nc1ccnc(-c2c[nH]c3ncccc23)n1)C(=O)NCC(F)(F)F	5.61% (inactive)	–

Test system: SKOV3
Test: as above
Settings: Gynecologic cancer cell panel viability, ATPlite luminescence, 48 h; series mostly up to 57.5 µM; activity change, negative = cytotoxicity: at the top concentration
In short: as §1

Compound	activity change, negative = cytotoxicity	Potency
COc1ccc(-c2nc(-c3ccc(-c4cccc(Cl)c4)o3)[nH]c2-c2ccc(OC)cc2)cc1	-4.75% (inactive)	–
CC(=O)c1c(O)cc(O[C@@H]2O[C@H](CO)[C@@H](O)[C@H](O)[C@H]2O)cc1O	2.81% [at 38.5 µM] (inactive)	–
C=C1C(O)C(O)C2(CC3C(C)=CCC4C(C)(CO)CCCC34C)OC2C1O (stereo unspecified)	-4.67% [at 38.5 µM] (inactive)	–
O=C1NC(Cc2c[nH]c3ccccc23)C(=O)NC1Cc1c[nH]c2ccccc12 (stereo unspecified)	8.25% [at 38.5 µM] (inactive)	–
CC1CCC2(C=O)C(CO)=CCCC2C1(C)CC(=O)O (stereo unspecified)	-5.55% (inactive)	–
COc1cc(C)c(C(=O)O[C@H]2[C@@H](OC(C)=O)[C@H](n3ccc(=O)[nH]c3=O)O[C@@H]2CO)c(OC)c1	5.64% [at 25.3 µM] (inactive)	–
COC(=O)C1=CO[C@@H](O[C@@H]2O[C@H](CO)[C@@H](O)[C@H](O)[C@H]2O)[C@@H]2[C@@](C)(O)[C@@H](OC(=O)/C=C/c3ccc(O)cc3)C[C@]12O	-7.04% [at 25.3 µM] (inactive)	–
C[C@@H]([C@@H](O)c1ccc(O)cc1)N1CCC(O)(c2ccccc2)CC1	28.8% (inactive)	–
N#C[C@@H]1C[C@H](F)CN1C(=O)CNC1[C@H]2CN(C(=O)c3ccc(F)cc3)C[C@@H]12 (stereo partly specified)	12.5% (inactive)	–
C=C1CCC2C(C)(C(=O)OC)CCCC2(C)C1CCC(C)CC(=O)O (stereo unspecified)	4.29% [at 38.5 µM] (inactive)	–
C[C@@H]1C(=O)O[C@H]2C[C@]34[C@H]5C[C@@H](C(C)(C)C)[C@]36[C@@H](OC(=O)[C@H]6O)O[C@]4(C(=O)O5)[C@]21O	-8.31% [at 25.3 µM] (inactive)	–
COC(=O)C1=COC(O[C@@H]2O[C@H](CO)[C@@H](O)[C@H](O)[C@H]2O)[C@H]2[C@@H]1[C@H](OC(=O)CCc1ccc(O)cc1)C[C@]2(C)O (stereo partly specified)	-3.83% [at 25.3 µM] (inactive)	–
CC(=O)OC[C@H]1O[C@H](O[C@]2(CO)O[C@H](CO)[C@@H](OC(=O)/C=C/c3ccccc3)[C@@H]2O)[C@H](O)[C@@H](O)[C@@H]1O	-0.221% [at 25.3 µM] (inactive)	–
C=C(C)C1CC[C@]2(C(=O)O)CC[C@]3(C(=O)O)[C@H](CCC4[C@@]5(C)CC[C@H](O)C(C)(C)C5CC[C@]43C)C12 (stereo partly specified)	29.8% [at 25.3 µM] (inactive)	–
COc1cc(/C=C/C(=O)O[C@H]2[C@H](O)[C@@H](CO)O[C@@]2(CO)O[C@H]2O[C@H](CO)[C@@H](O)[C@H](O)[C@H]2O)ccc1O	-9.97% [at 25.3 µM] (inactive)	–
CC1(C(=O)O)CCCC2(C)C3CCC4CC3(CCC12)CC4=O (stereo unspecified)	14% (inactive)	–
C/C=C/C(O)C1OC(=O)CC1Nc1ccc(C(=O)O)cc1 (stereo unspecified)	4.73% (inactive)	–
C=C(CO[C@@H]1O[C@H](CO[C@@H]2OC[C@](O)(CO)[C@H]2O)[C@@H](O)[C@H](O)[C@H]1O)C1Cc2cc(C(C)=O)ccc2O1 (stereo partly specified)	3.05% [at 25.3 µM] (inactive)	–
COc1ccc([C@@]2(O)c3c(ccc4c3OC(C)(CCC=C(C)C)C=C4)NC(=O)[C@@H]2OC)cc1 (stereo partly specified)	1.47% [at 25.3 µM] (inactive)	–
C=C1C[C@]23C[C@H]1[C@@H](O)C[C@H]2[C@@]12C=C[C@H](O)[C@@](C)(C(=O)O1)[C@H]2[C@@H]3C(=O)O	-8.9% [at 38.5 µM] (inactive)	–

Compound	activity change, negative = cytotoxicity	Potency
C=C1C(=O)O[C@@H]2C[C@H](C)[C@@]3(O)C=C(C(C)=O)[C@]4(CC3C[C@H]12)C(=O)O[C@H]1C[C@@H](C)C(CCC(C)=O)=CC[C@H]14 (stereo partly specified)	0.846% [at 25.3 µM] (inactive)	–
CCC(C)C(=O)OC1CC(C)C=C2C=CC(C)C(CCC(O)CC(O)CC(=O)O)C21 (stereo unspecified)	-10.2% [at 25.3 µM] (inactive)	–
OC[C@H]1O[C@@H](OCCc2ccccc2)[C@H](O[C@@H]2OC[C@](O)(CO)[C@H]2O)[C@@H](O)[C@@H]1O	9.81% [at 25.3 µM] (inactive)	–
CC1=C(C(=O)O)/C(=C\CO[C@@H]2O[C@H](CO)[C@@H](O)[C@H](O)[C@H]2O)C(OC(=O)/C=C\c2ccc(O)cc2)C1 (stereo partly specified)	5.2% [at 25.3 µM] (inactive)	–
CC1(C)CCCC2(C)C1C(O)C=C(CO)C2(O)CO (stereo unspecified)	4.61% (inactive)	–
C/C=C(\C)C(=O)OCC1OC(OC2OC(COC(=O)/C(C)=C/C)C(OC3OC(CO)C(OC(=O)/C(C)=C/C)C(OC(=O)/C(C)=C/C)C3O)C(O)C2O)C(O)C(O)C1OC1OC(CO)C(OC(=O)/C(C)=C/C)C(OC(=O)/C(C)=C/C)C1O (stereo unspecified)	-11.6% [at 11.6 µM] (inactive)	–
COc1c2c(c(C)c3c1C(=O)OC3)O[C@@]1(C)CCC3(C(C)(C)O)OC(=O)CC[C@]3(C)[C@H]1C2 (stereo partly specified)	-23.2% [at 25.3 µM] (inactive)	–
COc1ccc(C[C@H](N)C(=O)N[C@@H]2[C@H](O)[C@H](n3cnc4c(N(C)C)ncnc43)O[C@@H]2CO)cc1	–	2820 nM (active)
OC1CCC(Nc2ncc3nc(Nc4c(F)cc(F)cc4F)n([C@H]4CCOC4)c3n2)CC1 (stereo partly specified)	-1.31% (inactive)	–
Cn1cc(-c2ccc3nnc(Sc4ccc5nn(C)cc5c4)n3n2)cn1	4.69% (inactive)	–
COc1cc(N)c(Cl)cc1C(=O)NC[C@@H]1CCN2CCC[C@@H]12	0% (inactive)	–
CC1(C)CCCC2(C)C1CC=C1C(=O)OC(O)C12O (stereo unspecified)	-2.75% (inactive)	–
CCOc1ccc(S(=O)(=O)n2c(C)nc3ccccc32)cc1	-6.04% [at 25.3 µM] (inactive)	–
CC(C)[C@H]1CC[C@@]2(O)COC(=O)[C@H]2[C@@H]1/C=C(\CO)C(=O)O	0% (inactive)	–
CC(O)CO[C@@H]1O[C@H](CO)[C@@H](O)[C@H](O)[C@H]1O (stereo partly specified)	-29.5% (inactive)	–
CC1(C=O)CC[C@]2(C(=O)O[C@@H]3O[C@H](CO)[C@@H](O)[C@H](O)[C@H]3O)CC[C@]3(C)C(=CCC4[C@@]5(C)C[C@H](O)[C@H](O[C@@H]6OC[C@@H](O)[C@H](O)[C@H]6O)[C@@](C)(CO)C5CC[C@]43C)C2C1 (stereo partly specified)	1.41% [at 11.6 µM] (inactive)	–
COC1C(CO)OC(n2cnc3c(=O)[nH]cnc32)C1O (stereo unspecified)	-0.252% (inactive)	–
Cc1csc(NC(=O)c2ccc(COc3cccc(Cl)c3)o2)n1	-4.3% (inactive)	–
CC[C@@](C)(Nc1ccnc(-c2c[nH]c3ncccc23)n1)C(=O)NCC(F)(F)F	21.8% (inactive)	–
